# Data as given in PubChem BioAssay AID1240 (Sanford-Burnham Center for Chemical Genomics, 2008).
# About 800 (1.6%) of roughly 50,000 compounds showed an effect of 50% or more. The sample as a whole holds a higher share of strong results than the screen did.
# Target: Bcl-2-like protein 10 (Homo sapiens) (UniProt Q9HD36)
# Assay: Phenotype converters, Bcl-B/TR3 peptide binding displacement, primary biochemical FP (AID 1240);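 note: 0% = Bcl-B with tracer peptide and DMSO and 100% = tracer peptide lacking Bcl-B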
# Conditions: GST-Bcl-B / FITC-TR3 peptide fluorescence polarization; stronger effect = higher value; compound at 3.75 mg/L
# Sequence of Bcl-2-like protein 10 (Homo sapiens) (Q9HD36 whole entry, looked up): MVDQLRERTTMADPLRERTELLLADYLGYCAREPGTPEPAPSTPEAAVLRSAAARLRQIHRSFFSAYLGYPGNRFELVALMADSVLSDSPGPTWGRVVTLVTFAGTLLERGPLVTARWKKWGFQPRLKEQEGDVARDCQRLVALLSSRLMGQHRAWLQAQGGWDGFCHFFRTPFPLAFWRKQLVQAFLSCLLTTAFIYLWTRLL
row,Compound,displacement [%]
1,O=C1c2[nH]nc(-c3ccccc3)c2C(c2ccccc2F)N1c1ccccc1 (configuration not stated),-3.9
2,CC(=O)n1cc(/C=C2\Sc3ccccc3C2=O)c(-c2ccccc2)n1,145
3,CCCCN(CCCC)S(=O)(=O)c1ccc(C)cc1,-6.8
4,Cc1cc(=O)oc2c1c(C)nn2-c1ccc(Br)cc1,2.1
5,COc1ccc(C(=O)Nc2sc(Cc3ccccc3)c(C)c2C(N)=O)cc1,-16.5
6,Cc1ccc(/C=C(\C#N)c2nc(-c3cccc(Br)c3)cs2)o1,164
7,O=C1NC(=S)N/C1=C\c1ccccc1,0.7
8,CCOc1ccccc1N(CC(=O)NC1CCCCC1)S(=O)(=O)c1ccccc1,10.8
9,Cc1cc(=O)oc2cc(OCC(=O)OC(C)C)ccc12,1.9
10,O=C(NC(NC(=S)Nc1cccc2ccccc12)C(Cl)(Cl)Cl)c1ccccc1 (configuration not stated),18.6
11,Cn1nnnc1SCC(=O)Nc1ccc2c(c1)oc1ccccc12,87
12,Cc1ccc(/C(O)=C2\C(=O)C(=O)N(c3nncs3)C2c2cccc(Cl)c2)cc1 (configuration not stated),12.7
13,COc1cc(C(=O)N2CCN(Cc3cccc(C(F)(F)F)c3)CC2)cc(OC)c1OC,3.1
14,Cc1cc(C)c2[nH]c(O)c(N=NC(=O)c3cccc([N+](=O)[O-])c3)c2c1,-0.6
15,Cc1cccc(-c2cc(NC(=O)c3ccc(Br)cc3)n[nH]2)c1,9.4
16,O=C(c1nn2c(C(F)(F)F)cc(-c3ccco3)nc2c1Cl)N1CCN(Cc2ccccc2)CC1,1.1
17,O=C(/C=C/c1ccccc1)Nc1nnc(-c2ccccc2)s1,7.6
18,CC(=O)c1cccc(NC(=O)c2ccc(-c3ccc(Cl)cc3Cl)o2)c1,-4.6
19,COc1ccc(C=C2C(=O)N(c3ccc(C)cc3)C(=S)N(c3ccc(C)cc3)C2=O)cc1C(=O)O,15
20,C=CCN1C(=O)/C(=C\c2cc(Br)ccc2OCCOc2cccc(OC)c2)SC1=S,-43.6
21,COc1ccc(/C(N)=N/OC(=O)c2ccc(Cl)cc2)cc1,83.7
22,O=C(Nc1cccnc1)c1ccc(-c2ccccc2[N+](=O)[O-])o1,48.4
23,COc1ccc(-n2c(=O)c3c4c(sc3n3c(SCC(N)=O)nnc23)CCCC4)cc1,0.7
24,CCO/C=N/C1=C(C#N)C(c2ccccc2)C2=C(CC(C)(C)CC2=O)O1 (configuration not stated),4.5
25,CS(=O)(=O)N(CC(=O)O)c1ccc(F)cc1,6.7
26,COc1ccccc1/C=C1/SC(=Nc2ccc(F)cc2)NC1=O,161

row,Compound,displacement [%]
1,CCOc1cc(/C=C2\SC(=Nc3cccc(Cl)c3C)NC2=O)ccc1O,-11.7
2,Cc1ccc(Sc2ccc(/C=c3\sc4nc5ccccc5n4c3=O)o2)cc1,86.8
3,O=C1NC(=O)/C(=C\c2ccc(Oc3ccc(C(F)(F)F)cc3[N+](=O)[O-])c(Cl)c2)S1,5.5
4,O=C(CCN1C(=O)c2ccccc2C1=O)NCC1CCCO1 (configuration not stated),9.6
5,COc1ccccc1N1CCN(C(=O)COc2ccc(Cl)cc2C)CC1,-4.5
6,O=C1NC(=O)N(c2ccc3c(c2)OCO3)C(=O)/C1=C/c1ccc(I)o1,17.5
7,CCc1ccc(-c2csc(-c3cc4cccc(OC)c4oc3=O)n2)cc1,-23.6
8,Cc1ccc(S(=O)(=O)NN2C(=O)/C(=C/c3ccc(F)cc3)SC2=S)cc1,2
9,COc1ccc(/C=C2\SC(=NCc3ccccc3)N(Cc3ccccc3)C2=O)cc1OC,7.1
10,Cc1nn(-c2ccccc2)c(C)c1/C=N/O,3.2
11,COC(=O)C1=C(C(=O)OC)SC(=C2C(=S)C(C)(C)N(C(=O)c3cccc(C)c3)c3cc(OC)ccc32)S1,-7.2
12,COc1ccc(-c2cc(C(=O)Nc3nc4ccc(S(C)(=O)=O)cc4s3)c3ccccc3n2)cc1OC,5
13,Cc1cccn2c(=O)c(/C=C3\SC(=S)N(C(C)c4ccccc4)C3=O)c(NCCCn3ccnc3)nc12 (configuration not stated),8.8
14,O=C(N/N=C/c1ccc(Br)c([N+](=O)[O-])c1)c1cccs1,113
15,COc1cc(/C=C2/C=C(c3ccccc3)OC2=O)ccc1C,-4.5
16,COc1ccc(C2CC(c3ccc(F)cc3)=NN2c2ccccc2F)cc1OC (configuration not stated),-4.3
17,C=CCc1ccccc1OCCn1cc(/C=C2/SC(=S)N(CC)C2=O)c2ccccc21,11.6
18,CCOC(=O)c1c(NC(=O)c2ccc(C(=O)c3ccccc3)cc2)sc2c1CCC2,10.7
19,CCOC(=O)C1=C(O)/C(=C/c2ccc([N+](=O)[O-])cc2)SC1=Nc1ccc(C)cc1,-3.1
20,COc1cc(C=C2C(=O)N(C)C(=O)N(C)C2=O)ccc1OCCOc1ccc([N+](=O)[O-])cc1,26.1
21,O=C(/C=C/c1ccc(-c2cccc([N+](=O)[O-])c2)o1)c1ccco1,79.3
22,O=[N+]([O-])c1ccccc1-c1ccc(/C=C/c2ccc3ccccc3n2)o1,97.9
23,Cc1ccc(-c2nc(-c3cccnc3)no2)cc1[N+](=O)[O-],21.4
24,NS(=O)(=O)c1cccc(NC(=O)c2cc(I)ccc2Cl)c1,-1.9
25,CC(=O)Nc1ccc(S(=O)(=O)NC(=O)C23CC4CC(CC(C4)C2)C3)cc1,0.8
26,O=c1c2c(nc3cc(-c4ccccc4)[nH]n13)CCS2,-12.6

row,Compound,displacement [%]
1,COc1ccc(OC)c(C2NC(=S)NC(C)=C2C(=O)OCCc2ccccc2)c1 (configuration not stated),3.9
2,O=C(Nc1nc(-c2ccc(Cl)cc2)cs1)c1ccc(S(=O)(=O)N2CCCCC2)cc1,-9.5
3,COc1ccc(N2C(=O)/C(=C\C(Br)=C\c3ccccc3)SC2=S)cc1,5.6
4,Cc1onc(-c2c(F)cccc2Cl)c1C(=O)NCc1ccccn1,-5.5
5,COc1cc(/C=C2/C(=O)NC(=O)N(c3ccc(C)cc3)C2=O)ccc1OCCOc1ccc([N+](=O)[O-])cc1,10.8
6,COc1cc(C=C2C(=O)N(C)C(=O)N(C)C2=O)ccc1OC(C)c1ccccc1 (configuration not stated),120
7,COc1ccccc1/C=c1\sc2nc(-c3ccc(C)cc3)nn2c1=O,61.7
8,CCOC(=O)C1=C(O)/C(=C/c2ccccc2)SC1=Nc1ccc([N+](=O)[O-])cc1,-0.9
9,Cc1cccc(NC(=O)c2ccc(-c3ccc(C)c(Cl)c3)o2)c1,69.8
10,Cc1sccc1/C=N/NC(=O)C1CC1,3
11,O=C(CN1C(=O)/C(=C/c2ccc(Br)cc2)SC1=S)Nc1ncc(Cc2cccc([N+](=O)[O-])c2)s1,17.9
12,Cn1c(=O)c(N)c2c3c(cccc31)C(=O)c1ccccc1-2,154
13,O=C1NC(=O)N(c2ccccc2)C(=O)/C1=C\c1ccc(OCc2ccccc2F)cc1,12.9
14,C=CCN1C(=O)/C(=C\c2ccc(C(=O)OC)cc2)C(C(=O)OC)=C1C,-14.5
15,O=C(O)c1ccc2c(c1)C(=O)N(c1ccc(-c3nnc(-c4ccccc4)o3)cc1)C2=O,9
16,O=C(Cc1ccccc1)Nc1ccc(Cl)c(-c2nc3cc(Cl)ccc3o2)c1,-37.9
17,Cc1c(O)nc(Nc2nc(C)c3ccccc3n2)[nH]c1=O,9
18,Cc1ccc(N2C(=O)NC(=O)/C(=C/c3ccc(-c4ccc(F)cc4)o3)C2=O)cc1,40.5
19,CCOc1cc(C=C2C(=O)NC(=O)NC2=O)ccc1OCc1c(C)no[n+]1[O-],108
20,Cc1ccccc1OCC(=O)N1N=C(c2ccc(F)cc2)CC1(O)C(F)(F)F (configuration not stated),-4.5
21,O=C(COc1ccc(C=C2C(=O)NC(=O)NC2=O)cc1)NCCc1ccccc1,82.5
22,CN1CCO/C1=C(C#N)\C=C1/C(=O)N(c2c(Cl)cccc2Cl)c2ccccc21,67.6
23,O=C1NC(=O)N(c2ccc(Cl)cc2)C(=O)/C1=C/c1ccsc1,-24.1
24,Fc1ccccc1-c1nc(-c2ccc(Br)cc2)no1,4.3
25,O=C1c2ccccc2C(=O)c2c(NC3CCCCC3)cccc21,-2.9
26,Cc1ccc(/C=C2\N=C(c3ccc(Cl)cc3)OC2=O)cc1,0

row,Compound,displacement [%]
1,CC1=C(C(=O)Nc2ccccc2)C(c2ccccc2Br)NC(=S)N1 (configuration not stated),-1.9
2,COc1ccc(C(=O)/C=C/Nc2ccccc2F)cc1,5.6
3,NC(=O)c1cc(NC(=O)c2cc3ccccc3cc2O)cc(C(N)=O)c1,-4.2
4,COc1ccc(N2C(=O)NC(=O)/C(=C/c3ccc(-c4ccc([N+](=O)[O-])cc4Cl)o3)C2=O)cc1,20.3
5,Cc1ccc(S(=O)(=O)Oc2ccc(/C=C3\SC(=S)NC3=O)cc2)cc1,-32.2
6,CCc1ccc(-c2nc3cc(NC(=O)c4ccccc4OC)ccc3o2)cc1,8.5
7,CN1C(=O)/C(=C\c2cn(Cc3ccccc3)c3ccccc23)SC1=S,8.3
8,CC(C)c1ccc(N2C(=O)NC(=O)/C(=C/c3ccccc3O)C2=O)cc1,0.6
9,O=C1c2ccc([N+](=O)[O-])cc2C(=O)C1c1ccc2ccccc2n1 (configuration not stated),7.6
10,COc1ccc(-c2ccc(/C=C/C(=O)c3cc4ccccc4o3)o2)cc1,-52.6
11,COc1ccccc1/C=C1/SC(=S)N(Cc2ccccc2)C1=O,16.7
12,COc1cccc(C2NC(=S)NC(C)=C2C(=O)Nc2cccc(Cl)c2)c1 (configuration not stated),-14
13,O=c1/c(=C/c2ccc(Sc3ccccc3)o2)sc2nc3ccccc3n12,48.5
14,O=c1[nH]c(=S)[nH]c2c1C1(CCCC1)Cc1ccccc1-2,-4.2
15,COc1ccc(Br)cc1Cn1c(=O)[nH]c2cc(C(F)(F)F)ccc21,-5.6
16,CSc1ccc(/C=C(\NC(=O)c2ccc(C)cc2)C(=O)Nc2cccc(F)c2)cc1,127
17,O=c1[nH]c(=O)n(Cc2ccc(F)cc2)c(O)c1/C=C1/C=CC=N1,32
18,O=C1/C(=C/c2ccccc2[N+](=O)[O-])SC(=S)N1Cc1ccco1,16.5
19,Clc1ccc2nc(N/N=C/c3ccc4c(c3)OCO4)nc(-c3ccccc3)c2c1,83.7
20,O=C(O)CN(c1ccccc1)S(=O)(=O)c1ccccc1[N+](=O)[O-],4.7
21,CCOC(=O)C1=C(C)NC(C)=C(C(=O)OCC)C1c1ccc(F)cc1,0
22,Cc1ccc2c(c1)C1C=CCC1C(C(=O)O)N2 (configuration not stated),142
23,O=C(CCc1ccccc1)Nc1ccc(Br)cc1,9.1
24,O=C(/C=C/c1ccc(-c2ccccc2[N+](=O)[O-])o1)Nc1ccc(NC(=O)c2ccco2)cc1,-0.2
